± gives the standard deviation of the averaged measurements.
Key:
MDA-MB-231 [1] = experiment: cell viability relative to vehicle unstimulated control (fraction); higher = more viable cells; conditions: pre-treatment time: 18 h then 24 h IFNg/TNF
MDA-MB-231 [2] = experiment: kynurenine production, fold change vs DMSO IFNg/TNF control; higher = more kynurenine produced (less inhibition); conditions: pre-treatment time: 18 h then 24 h IFNg/TNF
In short: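 After trichloroacetic acid and p-dimethylaminobenzaldehyde treatment, supernatants were read at 492 nm, with 0–100 μM standards. These came from MDA-MB-231 cells (7 × 10^4/well, 96-well plates) pre-treated 18 h with natural products in 0.1% DMSO and then exposed 24 h to IFNγ (1 U/ml) and TNF (6.25 ng/ml) at 37°C. Values for kynurenine production are fold changes over same-plate cytokine-stimulated vehicle wells, averaged over duplicate plates in the first screening round.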
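For cell viability relative to vehicle unstimulated control in this document: viability of the cells left after supernatant collection, read with Deep Blue dye added for 4 h, as absorbance at 570 nm minus 600 nm.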

Row | SMILES | cell viability (MDA-MB-231 [1]) | kynurenine production (MDA-MB-231 [2])
1 | CC(C)=CCC/C(C)=C/CO [Geraniol] (compound dose: 10 uM) | 0.998 ± 0.042 | 0.829 ± 0.2
2 | O=C(/C=C/c1ccc(O)c(O)c1)O[C@H]1[C@H](O[C@@H]2O[C@H](CO)[C@@H](O)[C@H](O)[C@H]2O)[C@@H](O)[C@H](OCCc2ccc(O)c(O)c2)O[C@@H]1CO [Plantamajoside] (compound dose: 10 uM) |  | 0.678 ± 0.24
3 | C=C1C(=O)[C@@]23[C@H](O)C[C@@H]4C(C)(C)C(=O)CC[C@@]4(C)[C@@H]2CC[C@@H]1[C@H]3O [Glaucocalyxin A] (compound dose: 10 uM) | 0.832 ± 0.078 | 0.109 ± 0.029
4 | CC1(C)CC[C@]2(C(=O)O)[C@H](O)C[C@]3(C)C(=CC[C@@H]4[C@@]5(C)CC[C@H](O[C@@H]6O[C@H](CO)[C@@H](O)[C@H](O)[C@H]6O)C(C)(C)[C@@H]5CC[C@]43C)[C@@H]2C1 [Ecliptasaponin A] (compound dose: 10 uM) |  | 0.88 ± 0.15

Reference: the supplement of paper PMC13094657
